Among all 360,000 compounds or so, about 25,000 (6.9%) were called active. About 9% were inconclusive and are not listed. Calls come from the whole dose curve; as a rule, active = well fitted inhibition curve with a large enough effect; inconclusive = small, poorly fitted or top-dose-only effect; inactive = flat fitted curve, though single readings scatter. Many of the other results were omitted from the sample, so actives are more common in it than they were.
What follows are compounds tested against Luciferin 4-monooxygenase (Photinus pyralis) (UniProt P08659) (assay: qHTS profiling assay for firefly luciferase inhibitor/activator using purifed enzyme and Km concentrations of substrates (counterscreen for miR-21 project)). Conditions: purified FLuc, luminescence inhibition; series mostly up to 57.5 µM; activity change, negative = inhibition: at the top concentration.
Chain of Luciferin 4-monooxygenase (Photinus pyralis) (P08659 whole entry, looked up): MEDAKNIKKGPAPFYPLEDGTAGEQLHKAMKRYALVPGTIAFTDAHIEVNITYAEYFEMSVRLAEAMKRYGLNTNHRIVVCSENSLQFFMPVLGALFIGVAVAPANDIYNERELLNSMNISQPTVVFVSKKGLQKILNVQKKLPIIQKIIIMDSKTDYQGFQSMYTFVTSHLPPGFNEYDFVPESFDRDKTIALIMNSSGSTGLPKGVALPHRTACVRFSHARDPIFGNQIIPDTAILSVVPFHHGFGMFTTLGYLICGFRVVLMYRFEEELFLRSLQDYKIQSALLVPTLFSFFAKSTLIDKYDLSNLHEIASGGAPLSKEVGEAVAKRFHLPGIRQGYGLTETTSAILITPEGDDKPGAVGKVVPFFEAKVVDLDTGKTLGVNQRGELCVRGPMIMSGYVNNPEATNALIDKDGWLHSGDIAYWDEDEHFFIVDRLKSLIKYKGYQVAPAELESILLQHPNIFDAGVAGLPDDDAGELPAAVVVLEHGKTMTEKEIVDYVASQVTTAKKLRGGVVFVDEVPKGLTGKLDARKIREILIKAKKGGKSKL
Outline: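 Biochemical qHTS of compounds, final roughly 60 µM downward over six points, against 10 nM purified firefly luciferase using Km concentrations of substrates (10 uM D-luciferin, 10 uM ATP) in Tris acetate pH 7.5 buffer; luminescence output.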
Note: nearly all actives have a fitted effect of over 55% in size.
Potency is the fitted concentration of half-maximal effect.
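Throughout, for activity change, negative = inhibition: plate controls were vehicle for no effect and reference inhibitor for full effect.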

SMILES | activity change, negative = inhibition | Potency
COc1ccccc1NC(=O)COc1ccc(C(=O)OCC(=O)N(C(C)C)C(C)C)cc1OC | 4.59% (inactive) | –
C/C(=N\NS(=O)(=O)c1cccc([N+](=O)[O-])c1)c1cc2ccccc2o1 | -0.43% (inactive) | –
CCOC(=O)c1c(C)[nH]c(C(=O)OCC(=O)N2CCCC2=O)c1C | – | 12 µM (active)
Oc1c(Br)cccc1/C=N/Nc1c(F)c(F)c(F)c(F)c1F | -8.05% (inactive) | –
CCOC(=O)c1c(C)[nH]c(CCC(=O)NCCCN2CCN(c3cccc(Cl)c3)CC2)c1C | -6.7% (inactive) | –
Cc1ccccc1-c1nc2cc(NC(=O)c3cccc(OCCC(C)C)c3)ccc2o1 | -3.07% (inactive) | –
COc1ccc(/C=C/C(=O)Nc2ccc(C34CC5CC(CC(O)(C5)C3)C4)cc2)cc1OC | – | 0.601 µM (active)
O=C1c2ccccc2NC(c2ccc(-c3cccc(Cl)c3)o2)N1O (stereo not given) | – | 10.7 µM (active)
Cc1cc(C)cc(NC(=O)C(c2ccccc2)N2CCN(CC(=O)N3CCCC3)CC2)c1 (stereo not given) | 3.43% (inactive) | –
NS(=O)(=O)c1cc(C(=O)NCCOc2ccccc2)c(Cl)cc1Cl | -0.907% (inactive) | –
CSc1ccccc1C(=O)Nc1cccc(C(C)=O)c1 | 1.57% (inactive) | –
Cc1c(NS(=O)(=O)c2cc(C(=O)NCCc3ccc(F)cc3)cc(Cl)c2Cl)c(=O)n(-c2ccccc2)n1C | 0.627% (inactive) | –
Cc1ccc(OCC(=O)Nc2ccc(N3CCN(C(=O)c4ccco4)CC3)cc2)c(C)c1 | 0.84% (inactive) | –
O=C1NC(Nc2nc3ccccc3s2)(C(F)(F)F)C(=O)N1C1CCCCC1 (stereo not given) | 0.553% (inactive) | –
O=C(O)c1ccc2c3c(cccc13)C(=O)N(OS(=O)(=O)c1ccccc1)C2=O | – | 26.9 µM (active)
COC(=O)/C(=C1\Oc2ccc(C(C)(C)C)cc2S1)C(F)(F)F | – | 3.79 µM (active)
Cc1ccc2nc(-c3ccccc3)cc(C(=O)O)c2c1 | – | 12 µM (active)
COc1ccc(-c2cc(-c3ccccc3)nc3c2COc2ccc(Cl)cc2-3)cc1 | -0.771% (inactive) | –
CC(C)(C)N1CC(c2nc3ccccc3n2Cc2ccc(F)cc2)CC1=O (stereo not given) | -0.554% (inactive) | –
O=C(N/N=C/c1ccco1)c1csc2c1CCCC2 | – | 15.1 µM (active)
COc1ccc(Nc2ncnc3sc(C)cc23)cc1 | – | 16.9 µM (active)
CCc1nnc(NC(=O)Cc2cccs2)s1 | -1.84% (inactive) | –
Cc1ccc(C)c(Cn2c(C)c(CNCc3ccc(F)cc3)c(C(=O)O)c2C)c1 | -10.6% (inactive) | –
Cc1cccc(OC(=O)c2sc3ncn(C)c(=O)c3c2C)c1 | – | 12 µM (active)
COc1cc(OC)c(NC(=O)Cc2ccc(-n3c(C)nc4cccnc43)cc2)cc1Cl | -14.7% (inactive) | –

SMILES | activity change, negative = inhibition | Potency
Cc1ccc(S(=O)(=O)Nc2nc(N)n(-c3ccccc3)n2)cc1 | -15.3% (inactive) | –
CC(=O)NCCc1nc2cc(NC(=O)c3ccccc3)ccc2n1C | – | 16.9 µM (active)
CN(C)c1ccc(S(=O)(=O)NCC(=O)NCC2CCCCC2)cc1[N+](=O)[O-] | -1.38% (inactive) | –
Cc1ccc(-c2cc(C(=O)N3CCc4ccccc4C3)no2)cc1 | – | 23.9 µM (active)
COc1cccc(NC(=O)CN2CCN(c3nc(-c4cccc(OC)c4)cs3)CC2)c1 | -18.5% (inactive) | –
Cc1ccc2c(c1)N(C(=O)CCC(=O)NCc1ccccc1F)CC(C)O2 (stereo not given) | 2.57% (inactive) | –
COc1cc(C(=O)OCC(=O)NC(C)CCc2ccccc2)cc(OC)c1OC (stereo not given) | -0.439% (inactive) | –
COC(=O)c1sc(NC(=O)COC(=O)C2CCC2)c(C(=O)OC)c1C | 6.53% (inactive) | –
Cc1cc(NC(=O)CSCc2ccccc2C)no1 | -1.06% (inactive) | –
O=C(Nc1cccnc1Oc1ncnc2cc(Cl)ccc12)c1ccc(F)cc1 | -2.02% (inactive) | –
O=C(NCc1ccccc1)C1CCN(S(=O)(=O)c2ccc3[nH]c(=O)ccc3c2)CC1 | 2.76% (inactive) | –
Cc1ccc(N2CC(C(=O)Nc3ccc(N(C)C)cc3)CC2=O)cc1Cl (stereo not given) | -2.6% (inactive) | –
O=C(CSc1nnc(-c2ccncc2)n1-c1ccc(Cl)cc1)Nc1ccc(C(=O)O)cc1 | -4.75% (inactive) | –
CCN(CC(=O)Nc1ccc(NC(C)=O)cc1)C(=O)CSC(=S)N1CCCC1 | -0.101% (inactive) | –
CCOC(=O)c1cccnc1NC(=O)c1ccncc1 | 1.54% (inactive) | –
COc1ccc(CCNC(=O)c2cc(=O)c3c(C)cc(C)cc3o2)cc1OC | -16.7% (inactive) | –
O=C(/C=C/c1cccs1)c1cc(Cl)ccc1OC(=O)N1CCOCC1 | -0.486% (inactive) | –
Cc1cc(/C=C(/C#N)C(=O)Nc2ccc(Cl)cc2)c(C)n1-c1cccnc1 | -4.13% (inactive) | –
CCN(CC)S(=O)(=O)c1ccc2c(c1)N(CC(=O)NCc1ccccc1)C(=O)CS2 | -0.306% (inactive) | –
CC(CCCc1ccccc1)NC(=O)c1nn(-c2ccc(Cl)cc2)nc1CO (stereo not given) | 1.51% (inactive) | –
O=C(Cn1ncc(N2CCCC2)c(Br)c1=O)c1ccc(Cl)cc1 | – | 19 µM (active)
C/C(=N\NC(=S)Nc1ccc(C)cc1)c1cc2ccccc2o1 | – | 12 µM (active)
COc1cc(OC)c(C(=O)Nc2ccc(N(C)C)cc2)cc1OC | – | 10.7 µM (active)
O=C1c2cccc3c([N+](=O)[O-])ccc(c23)C(=O)N1CC1CCCO1 (stereo not given) | 3.12% (inactive) | –
Cn1ccc2cc(S(=O)(=O)N3CCCC(C(=O)NCc4ccccc4F)C3)ccc21 (stereo not given) | -5.38% (inactive) | –

SMILES | activity change, negative = inhibition | Potency
CC1CCN(C(=O)Cn2c(=O)n(-c3ccc(Cl)cc3)c(=O)c3c4c(sc32)CCC4)CC1 | 4.6% (inactive) | –
COc1ccccc1CC(NC(C)=O)C(=O)NC1CCN(C(=O)Nc2ccccc2Cl)CC1 (stereo not given) | -1.29% (inactive) | –
COc1ccc(NC(=S)SC)cc1OC | -3.07% (inactive) | –
Cc1ccccc1C(=O)O | 1.05% (inactive) | –
CCc1ccc(NC(=O)N2CCN(C(=O)c3nsc4ccccc34)CC2)cc1 | -10.4% (inactive) | –
CCCCCCOc1ccc(OC(=O)c2cccnc2)cc1 | -18.5% (inactive) | –
O=C(NCCS(=O)(=O)N1CCN(c2ccccc2)CC1)c1ccco1 | 2.07% (inactive) | –
CS(=O)(=O)N(CC(=O)N1CCOCC1)c1ccc2c3c(cccc13)CC2 | 3.63% (inactive) | –
N=C1C(c2nc3ccccc3s2)=C(O)CN1NC(=O)c1ccc([N+](=O)[O-])cc1 | – | 13.5 µM (active)
COc1ccc(C(=O)Nc2ccc3c(c2)OCO3)cc1OC | – | 10.7 µM (active)
CCCS(=O)(=O)c1c(Nc2ccccc2C)sc(C(=O)c2ccccc2)c1N | 1.11% (inactive) | –
Clc1ccc(COn2c(-c3ccc(Cl)cc3Cl)nc3ncccc32)cc1 | -2.6% (inactive) | –
CCOC(=O)c1c(N)nn(C(=O)c2ccccc2)c1-c1ccccc1 | 0.583% (inactive) | –
O=C(NCCc1ccccn1)c1cccnc1Oc1ccc(Cl)cc1 | -0.702% (inactive) | –
Cc1cc2cc3c(N)[nH]nc3nc2cc1C | – | 4.78 µM (active)
O=C1C2N=NN(CC(=O)N3N=C(c4cccc5ccccc45)CC3c3ccccc3)C2C(=O)N1c1ccccc1 (stereo not given) | 5.45% (inactive) | –
O=C(NCCOc1cccnc1)c1ccc(OC2CCN(Cc3ccccn3)CC2)cc1 | -1.59% (inactive) | –
CCn1cc(C(=O)N(C)Cc2ccccc2)c(=O)c2cc(S(=O)(=O)N3CCCCCC3)ccc21 | 1.79% (inactive) | –
COc1ccc(-n2cnnc2SCC(=O)Nc2cccc([N+](=O)[O-])c2)cc1 | -0.116% (inactive) | –
COc1ccc(/C=C(\C#N)C(=O)OCC(=O)N(C)C2CCS(=O)(=O)C2)cc1 (stereo not given) | -1.11% (inactive) | –
Cn1c(=O)c2c(nc(NCCc3ccccc3)n2Cc2ccccc2Br)n(C)c1=O | -7.21% (inactive) | –
CN(C)CCCn1c(-c2ccc(Cl)cc2)csc1=Nc1ccccc1 | 1.01% (inactive) | –
CCOC(=O)c1cc(C)sc1NC(=O)C1CCC1 | 1.17% (inactive) | –
COc1cccc2cc(C(=O)N(C)C)c(=O)oc12 | 4.57% (inactive) | –
COc1ccccc1CNS(=O)(=O)c1cc(Br)cc2c1N(C(C)=O)C(C)C2 (stereo not given) | -3.66% (inactive) | –

Source: PubChem BioAssay AID588342 (National Center for Advancing Translational Sciences (NCATS), 2011)
